Data reported in PubChem BioAssay.
Activity calls are given as the source filed them.

Columns and labels:
[1] = system: Human papillomavirus type 1a protein E7 (residues 44-93); test: HPV1a E7 fragment binders on microarrays, primary screen, biochemical, small-molecule microarray, residues 44-93, 635 nm fluorescence (AID 1108); conditions: small-molecule microarray binding, fluorescence 635 nm; higher = more signal;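 note: E7 fragment applied at 1 µg/mL in TBST for 1 h at 4 C; score combines spot fluorescence with its signal to noise ratio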
[2] = modulators of HCV replicon luciferase signal, primary screen, HCV replication inhibitor project, Huh7 cells, luciferase reporter (AID 1109); conditions: 48 h, higher = more signal;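 note: huh7 hepatoma cells harbouring a luciferase neomycin HCV replicon reporter; luciferase luminescence as measure of HCV replicon replication; test concentration not given here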
[3] = target: Left-right determination factor 2 (Homo sapiens) (UniProt O00292); test: LEFTY2 binders on small-molecule microarrays, primary screen, biochemical, small-molecule microarray, 635 nm fluorescence scan (AID 1110); conditions: LEFTY2 binding, higher = more signal
Chain of Left-right determination factor 2 (Homo sapiens) (O00292 whole entry, looked up): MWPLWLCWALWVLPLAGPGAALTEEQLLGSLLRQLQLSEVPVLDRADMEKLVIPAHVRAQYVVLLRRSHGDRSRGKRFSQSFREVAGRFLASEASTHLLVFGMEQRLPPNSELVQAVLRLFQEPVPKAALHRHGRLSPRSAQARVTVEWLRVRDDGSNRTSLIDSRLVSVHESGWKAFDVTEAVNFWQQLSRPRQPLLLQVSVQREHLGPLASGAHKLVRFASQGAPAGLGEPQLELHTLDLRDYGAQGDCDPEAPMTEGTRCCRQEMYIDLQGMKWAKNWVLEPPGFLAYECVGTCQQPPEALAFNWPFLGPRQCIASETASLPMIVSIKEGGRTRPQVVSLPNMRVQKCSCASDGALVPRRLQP

[4] = target: Calmodulin-1 (Homo sapiens) (UniProt P0DP23); test: CALM1 binders on microarrays, EGTA buffer, profiling panel, biochemical, small-molecule microarray, Cy5-labelled CALM1 (AID 1111); conditions: Cy5-CALM1 binding fluorescence, higher = more signal;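 note: labelled calmodulin applied in Tris saline Tween buffer holding calcium plus EGTA and DTT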
[5] = target: Calmodulin-1 (Homo sapiens) (UniProt P0DP23); test: calcium-bound CALM1 binders on microarrays, profiling panel, artefact control for SMM control-protein annotation, biochemical, small-molecule microarray, Cy5-labelled CALM1, plus calcium (AID 1112); conditions: Cy5-CALM1 binding fluorescence, higher = more signal;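 note: score merges spot fluorescence with signal to noise from triplicate slides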
[6] = small-molecule microarray binders of probe aWnt5a, primary screen, biochemical, biotinylated probe, 635/667 nm fluorescence (AID 1113); conditions: higher = more signal;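 note: score merges 667 nm fluorescence intensity with signal-to-noise per printed feature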
[7] = small-molecule microarray binders of probe aShh, primary screen, biochemical, biotinylated probe, 635/667 nm fluorescence (AID 1114); conditions: higher = more signal;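 note: probe is biotin-labelled aShh protein from a stem cell growth factor screen; measures binding of labelled protein to compounds printed on the slide; score merges feature fluorescence at 667 nm with signal-to-noise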
[8] = small-molecule microarray binders of probe aNog, primary screen, biochemical, biotinylated probe, 635/667 nm fluorescence (AID 1115); conditions: higher = more signal;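 note: probe is biotinylated aNog protein used at 0.15 µg/mL for 1 h at 4 C; z-score combines 667 nm fluorescence of each spot with its signal to noise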
[9] = target: Torsin-1A-interacting protein 1 (Homo sapiens) (UniProt Q5JTV8); test: LAP1 binders from COS7 cell lysate, primary screen, small-molecule microarray, 635/667 nm fluorescence (AID 1116); conditions: COS7-hLAP1 lysate binding, 635 nm fluorescence, higher = more signal
Chain of Torsin-1A-interacting protein 1 (Homo sapiens) (Q5JTV8 whole entry, looked up): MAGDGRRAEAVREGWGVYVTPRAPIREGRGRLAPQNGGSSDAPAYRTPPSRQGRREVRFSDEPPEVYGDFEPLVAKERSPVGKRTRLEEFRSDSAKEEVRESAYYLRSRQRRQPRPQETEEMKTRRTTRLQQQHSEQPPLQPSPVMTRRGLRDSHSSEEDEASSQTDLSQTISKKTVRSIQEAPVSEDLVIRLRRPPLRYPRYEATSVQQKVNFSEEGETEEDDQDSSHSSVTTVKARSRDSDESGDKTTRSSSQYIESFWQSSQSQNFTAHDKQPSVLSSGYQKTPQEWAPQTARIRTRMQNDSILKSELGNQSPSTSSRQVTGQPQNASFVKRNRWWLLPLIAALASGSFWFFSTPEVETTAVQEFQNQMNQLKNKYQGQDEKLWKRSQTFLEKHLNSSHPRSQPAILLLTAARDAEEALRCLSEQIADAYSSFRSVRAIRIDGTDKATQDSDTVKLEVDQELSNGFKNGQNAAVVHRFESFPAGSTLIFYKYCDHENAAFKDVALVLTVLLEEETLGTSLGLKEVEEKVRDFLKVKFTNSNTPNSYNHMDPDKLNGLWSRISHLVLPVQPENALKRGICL

[10] = target: Alpha-bungarotoxin (Bungarus multicinctus) (UniProt P60615); test: alpha-bungarotoxin binders on microarray, profiling panel, artefact control for SMM control protein annotation, biochemical, small-molecule microarray, Alexa647 label, 635/667 nm fluorescence (AID 1117); conditions: alpha-BTX-A647 binding fluorescence, higher = more signal
Chain of Alpha-bungarotoxin (Bungarus multicinctus) (P60615 whole entry, looked up): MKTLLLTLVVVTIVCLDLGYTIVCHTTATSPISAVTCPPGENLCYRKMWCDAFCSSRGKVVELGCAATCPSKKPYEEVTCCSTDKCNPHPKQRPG

[11] = target: Albumin (Bos taurus) (UniProt P02769); test: bovine serum albumin binders on microarray, profiling panel, artefact control for SMM control protein annotation, biochemical, small-molecule microarray, Alexa647 label, 635/667 nm fluorescence (AID 1118); conditions: BSA-A647 binding, fluorescence 635 nm, higher = more signal;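 note: score merges 667 nm emission intensity and signal-to-noise per printed compound spot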
Chain of Albumin (Bos taurus) (P02769 whole entry, looked up): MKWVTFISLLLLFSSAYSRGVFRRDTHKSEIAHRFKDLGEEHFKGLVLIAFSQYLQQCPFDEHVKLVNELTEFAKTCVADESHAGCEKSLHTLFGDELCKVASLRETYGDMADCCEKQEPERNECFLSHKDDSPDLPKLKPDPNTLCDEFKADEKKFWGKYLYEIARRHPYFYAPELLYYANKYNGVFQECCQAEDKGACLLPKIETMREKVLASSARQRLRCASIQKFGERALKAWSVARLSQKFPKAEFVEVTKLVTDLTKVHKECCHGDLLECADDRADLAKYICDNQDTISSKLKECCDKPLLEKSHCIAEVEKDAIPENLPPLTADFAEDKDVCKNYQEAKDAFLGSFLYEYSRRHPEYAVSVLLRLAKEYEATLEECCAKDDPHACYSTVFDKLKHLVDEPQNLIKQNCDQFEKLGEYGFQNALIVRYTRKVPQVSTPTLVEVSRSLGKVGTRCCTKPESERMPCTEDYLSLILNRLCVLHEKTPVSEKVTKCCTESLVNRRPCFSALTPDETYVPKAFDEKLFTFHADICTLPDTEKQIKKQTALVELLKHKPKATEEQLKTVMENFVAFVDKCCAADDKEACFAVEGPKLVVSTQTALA

[12] = small-molecule microarray binders of probe aXIP, primary screen, biochemical, NeuroSMM set, 635/667 nm fluorescence (AID 1119); conditions: higher = more signal, called active from +8 up or from −8 down;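 note: probe is the protein aXip251-270 applied at 1 µg/mL to compound-printed slides; binding of probe to printed compounds measured as 667 nm fluorescence plus signal to noise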
[13] = small-molecule binders of probe aNOTCH3, primary screen, biochemical, small-molecule microarray, 635/667 nm fluorescence (AID 1120); conditions: higher = more signal;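 note: probe is a biotin-tagged antibody raised against NOTCH3 rather than NOTCH3 protein; score merges spot fluorescence near 667 nm with spot signal to noise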
[14] = small-molecule binders of probe aNOTCH2, primary screen, biochemical, small-molecule microarray, 635/667 nm fluorescence (AID 1121); conditions: higher = more signal;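 note: score merges feature fluorescence read at 667 nm with its signal to noise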
[15] = target: Carbonic anhydrase 2 (Homo sapiens) (UniProt P00918); test: CAII small-molecule binders, profiling panel, biochemical, small-molecule microarray, Alexa647-labelled CAII (AID 1122); conditions: CAII-A647 binding fluorescence, higher = more signal
[16] = COS7 lysate on small-molecule microarray, probe aHis, 635 nm (AID 1123); conditions: COS7 cell lysate, fluorescence, higher = more signal;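 note: z-score combines 667nm fluorescence intensity with signal-to-noise per printed compound spot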
[17] = compound binding in COS7 lysate, probe aLAP1, primary screen, cell lysate, small-molecule microarray (AID 1124); conditions: probe aLAP1, fluorescence, higher = more signal;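 note: lysate comes from COS7 cells expressing LAP1 and is applied at 0.3 µg/mL; score merges spot fluorescence near 667 nm with signal-to-noise over triplicate slides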
[18] = system: Sam68 (KHDRBS1); test: Sam68 small-molecule binders, primary screen, biochemical, small-molecule microarray, 635 nm fluorescence (AID 1125); conditions: small-molecule microarray binding, higher = more signal;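 note: score merges 667 nm channel intensity with signal to noise over triplicate slides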
[19] = system: Chordin-like protein 2 (CHRDL2); test: CHRDL2 small-molecule binders, primary screen, biochemical, small-molecule microarray, 635 nm fluorescence (AID 1126); conditions: small-molecule microarray binding, fluorescence 635 nm; higher = more signal;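 note: printed compound slides probed with Chrdl2 protein at 4 µg/mL for 1 h at 4 C; score merges 667 nm emission intensity with signal to noise over three replicate slides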
[20] = target: Concanavalin-A (Canavalia ensiformis) (UniProt P02866); test: ConA small-molecule binders, primary screen, artefact control for SMM control protein annotation, biochemical, small-molecule microarray, Alexa647 label, 635 nm (AID 1127); conditions: ConA-A647 binding fluorescence, higher = more signal;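 note: z combines 667 nm emission intensity with signal-to-noise across three replicate slides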
Chain of Concanavalin-A (Canavalia ensiformis) (P02866 whole entry, looked up): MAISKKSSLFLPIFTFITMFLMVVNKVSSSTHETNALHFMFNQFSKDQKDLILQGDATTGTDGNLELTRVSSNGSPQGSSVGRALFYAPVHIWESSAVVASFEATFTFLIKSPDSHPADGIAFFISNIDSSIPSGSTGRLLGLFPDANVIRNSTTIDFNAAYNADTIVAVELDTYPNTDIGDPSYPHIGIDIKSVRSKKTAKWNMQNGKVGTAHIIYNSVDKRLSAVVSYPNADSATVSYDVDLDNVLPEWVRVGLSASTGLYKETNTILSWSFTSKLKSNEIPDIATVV

Structure (SMILES)	composite z-score [1]	z-score [2]	composite z-score [3]	composite z-score [4]	composite z-score [5]	composite z-score [6]	composite z-score [7]	composite z-score [8]	composite z-score [9]	composite z-score [10]	composite z-score [11]	composite Z-score [12]	composite z-score [13]	composite z-score [14]	composite z-score [15]	composite z-score [16]	composite z-score [17]	composite z-score [18]	composite z-score [19]	composite z-score [20]
COC(=O)[C@H](Cc1ccccc1)N1CC(/C=C/C2CC2)=C[C@@H]1[C@@H](O)Cc1ccccc1	1.31	-1.33	1.04	0.48	-0.513	0.0079	-0.0035	0.131	0.0412	0.737	0.506	-0.325 (inactive)	0.126	-0.166	0.171	0.992	1.66	1.34	0.779	1
CC=CC(O)C1C=CC2C(=O)N(c3ccccc3)C(=O)C2N1Nc1ccccc1 (stereo not given)	1.19	0.527	0.215	0.667	0.362	0.136	0.304	1.16	1.1	1.89	0.867	0.454 (inactive)	0.291	0.121	0.681	2.57	0.243	1.29	0.25	1.19
NC(=O)NCC#Cc1ccc2c(c1)[C@]1(C(=O)N2)[C@H](C(=O)O)[C@H]2C(=O)O[C@H](c3ccccc3)[C@H](c3ccccc3)N2[C@@H]1c1ccccc1OCCO	0.497	0.393	0.28	2.05	1.01	0.0354	-0.412	0.91	1.45	3.27	0.501	0.434 (inactive)	0.199	0.0505	0.372	0.329	-0.0878	0.685	0.915	1.11
CO[C@H]1O[C@H](CO)[C@@H](OC(=O)Nc2ccccc2-c2ccccc2)[C@H](OC(=O)Nc2ccc3c(c2)OCO3)[C@@H]1OC(=O)Nc1ccc2c(c1)OCO2	1.49	-0.841	0.0086	1.24	-0.499	0.0244	0.232	1.21	0.541	1.01	0.508	0.151 (inactive)	0.389	-0.0684	0.735	2.47	0.335	1.3	0.517	0.921
C=CCC(OC(C)=O)[C@@H]1[C@@H](N(Cc2ccc(-c3ccccc3)cc2)C(=O)c2cccc3ccccc23)c2cc(OCCCO)ccc2N1C(=O)Cc1ccc2ccccc2c1 (stereo not given in full)	-0.106	-0.374	-0.304	-0.29	0.842	-0.108	-0.243	-0.225	0.0247	0.528	0.413	-0.277 (inactive)	-0.0345	-0.0891	-0.0417	0.321	0.194	-0.35	-0.133	-0.353
COCCCNC(=O)[C@@]1(Sc2ccc(C)cc2)CC(=O)N(C2Cc3ccccc3C2)[C@@H]1c1ccc(CO)cc1I	-0.499	-1.05	-1.31	-0.176	0.0685	-0.154	-0.536	-0.0621	-0.354	-0.0078	-1.09	-0.298 (inactive)	-0.146	-0.102	0.871	-0.152	0.297	-0.52	-0.555	-1.61
CC[C@H]1C2=C3C(CC[C@H]4C(OCc5ccc(F)cc5C(F)(F)F)OC[C@](C)([C@@H]34)N(C(=O)OC(C)(C)C)C2)C2COC(=O)OCC21 (stereo not given in full)	1.34	-2.1	-0.532	2.48	0.911	-0.0297	0.246	-0.712	0.713	0.347	0.911	0.572 (inactive)	0.367	0.0755	0.578	2.62	0.494	1.32	-1.64	0.994
C=CCN1C(=O)[C@]2(CC=C)N=C(c3ccc(OCCCO)cc3)O[C@@H]2c2ccccc21	1.37	-2.63	0.503	1.94	0.541	0.123	0.0253	0.0962	1.14	1.08	0.93	1.66 (inactive)	0.193	-0.0648	0.675	1.35	0.053	1.33	0.689	1.14
CN(C)CCCCNC(=O)[C@H]1C[C@H]2C(=O)N3CCC[C@H]3C(=O)N2[C@H]1c1ccc(O)cc1	-1.11	0.939	-0.148	-0.969	-0.949	-0.45	-0.401	0.39	-0.206	-1.01	-0.813	0.11 (inactive)	-0.738	-0.5	0.666	1.44	-0.642	-1.11	0.0994	-0.397
COc1ccc([Si](C)(C)[C@@H]2[C@@H](CCn3cc([C@H](O)c4ccccc4)nn3)O[C@]3(C(=O)N(Cc4ccc(N5CCOC5=O)cc4)c4ccccc43)[C@H]2C)cc1	1.11	-2.29	0.846	0.142	-0.488	-0.0179	0.0224	-0.0675	1.74	1.06	0.579	0.0409 (inactive)	0.165	-0.0502	0.0584	0.617	0.664	1.09	1.03	0.853
COc1ccc(NN2C(C(O)c3ccco3)C=CC3C(=O)N(C4CCCCC4)C(=O)C32)cc1 (stereo not given)	1.42	0.224	0.519	0.9	0.267	0.0613	0.0639	0.353	0.605	0.916	0.749	0.0786 (inactive)	0.353	-0.115	0.377	1.44	0.564	1.32	0.0446	1
